We go through 7 compounds from PubChem BioAssay.

Assay [1] has as its target ATP-dependent translocase ABCB1 (Homo sapiens) (UniProt P08183). Kind of assay: P-glycoprotein substrate transport blockade – cell-based (AID 377; in the data active = fluorescence slope change above about 50%). As to conditions: MDR1-expressing cells, fluorescent substrate accumulation slope; stronger effect = higher value; concentration not given here.
A short description of assay [2]: compounds altering circadian rhythm period length – cell-based, LOPAC library, luminescence reporter (AID 2774).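 Note: values are relative to mean of DMSO wells on each plate.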 To be noted: circadian reporter cells, at 7 µM, actives lie on both sides.
Assay [3] in a line: compounds altering viability of human ES cells (AID 493140).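 Note: cells exposed to compounds for four days before counting.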 To be noted: human embryonic stem cell survival screen; stronger effect = higher value.
Assay [4] in a line: P. berghei load reduction in hepatocytes – cell-based, HepG2, luciferase luminescence, HepG2 viability, primary screen (AID 624349; in the data active = parasite load remaining mostly below about 12%, no sharp cut-off; inactive = mostly above about 10%;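 note: 100% = mean of DMSO negative control wells on the same plate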). To be noted: P. berghei liver stage in HepG2, luciferase luminescence, concentration not given here; parasite load remaining: stronger effect = lower value; viability: measured here: HepG2 viability without parasites.
Assay [5] has as its system Hepatitis C virus NS3 helicase. Briefly: blockers of NS3h binding to ssDNA – biochemical, fluorescence polarization, LOPAC1280 library, primary screen (AID 687035; in the data active = inhibition above about 37%). As to conditions: Purified HCV NS3 helicase, Cy5-dT15 ssDNA binding fluorescence polarization; stronger effect = higher value; concentration not given here.
Assay [6] in a line: compounds altering Cy5-DNA-NS3h complex signal – biochemical, LOPAC1280, artefact control for HCV NS3 helicase inhibitor project (AID 687037). To be noted: Cy5-DNA-NS3h complex fluorescence interference counterscreen.
The target of assay [7] is 6-phosphogluconate dehydrogenase, decarboxylating (Homo sapiens) (UniProt P52209). Kind of assay: inhibition of human phosphogluconate dehydrogenase – biochemical, recombinant enzyme, NADPH absorbance, primary screen (AID 1159550;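 active = at least 20% inhibition of 6-phosphogluconate dehydrogenase activity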). As to conditions: recombinant 6PGD, NADPH absorbance 341 nm; at 10 µM; stronger effect = higher value.
Chain of 6-phosphogluconate dehydrogenase, decarboxylating (Homo sapiens) (P52209 whole entry, looked up): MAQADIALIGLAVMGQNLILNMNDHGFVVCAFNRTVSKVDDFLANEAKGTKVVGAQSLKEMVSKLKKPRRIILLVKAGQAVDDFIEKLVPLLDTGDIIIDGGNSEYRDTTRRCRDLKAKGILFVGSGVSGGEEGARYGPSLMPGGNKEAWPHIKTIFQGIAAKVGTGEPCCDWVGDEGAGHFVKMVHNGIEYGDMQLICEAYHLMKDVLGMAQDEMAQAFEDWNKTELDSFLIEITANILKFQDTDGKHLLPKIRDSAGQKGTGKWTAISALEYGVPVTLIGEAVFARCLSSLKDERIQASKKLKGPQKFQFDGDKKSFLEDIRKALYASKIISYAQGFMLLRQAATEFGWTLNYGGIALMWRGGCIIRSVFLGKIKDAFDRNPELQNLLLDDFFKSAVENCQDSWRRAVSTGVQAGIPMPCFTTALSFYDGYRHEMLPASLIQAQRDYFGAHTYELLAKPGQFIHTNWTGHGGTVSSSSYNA
Assay [8] can be described thus: viability loss with induced miR-34 in A549 – imaging, A549 dox-inducible miR-34, nuclei and caspase counts, primary screen (AID 1347080;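 active = compounds whose cell count with miR-34 switched on is under 0.7 times the count with it off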). To be noted: A549 miR-34 inducible, Hoechst nuclei count, 48 h.
Assay [9] is described as follows: blockers of cellular phospholipid synthesis – cell-based, LOPAC library, screen 4, primary screen (AID 1347384). As to conditions: animal cells, phospholipid biosynthesis inhibition screen; at 10 µM.
A short description of assay [10]: galactose survival enhancers in mitochondrial complex I cybrids – cell-based, galactose medium, ATP luminescence, primary screen (AID 1645843;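 active = z-score of at least 1.8 in each of two replicates, scored against plate mean and spread of sample wells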;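 note: positive z means more ATP and so rescue of galactose-driven cybrid death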). As to conditions: complex I mutant cybrid cells, 72 h, stronger effect = higher value.
The nature of assay [11]: MELAS cybrid and Rieske KO viability enhancers – cell-based, MELAS cybrids, Rieske KO mouse fibroblasts, CellTiter-Glo, primary screen (AID 1508586;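 active = mean z-score across replicates of 1.96 or higher in either the MELAS or the Rieske mutant cell line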;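 note: z relative to plate mean and SD of compound and empty wells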). To be noted: low glucose.
In assay [12] the target is NAD(+) hydrolase SARM1 (Homo sapiens) (UniProt Q6SZW1). Kind of assay: blocking NAD cleavage by SARM1 SAM-TIR – cell lysate, NAD-Glo luminescence (AID 1508614;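 active = compound whose remaining NAD level is above about 45 nM, limit read from the data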;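 note: higher remaining NAD means stronger inhibition of SARM1 NADase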). To be noted: SAM-TIR HEK293T lysate NADase, at 1 µM, stronger effect = higher value.
Chain of NAD(+) hydrolase SARM1 (Homo sapiens) (Q6SZW1 whole entry, looked up, the tested form may be a part): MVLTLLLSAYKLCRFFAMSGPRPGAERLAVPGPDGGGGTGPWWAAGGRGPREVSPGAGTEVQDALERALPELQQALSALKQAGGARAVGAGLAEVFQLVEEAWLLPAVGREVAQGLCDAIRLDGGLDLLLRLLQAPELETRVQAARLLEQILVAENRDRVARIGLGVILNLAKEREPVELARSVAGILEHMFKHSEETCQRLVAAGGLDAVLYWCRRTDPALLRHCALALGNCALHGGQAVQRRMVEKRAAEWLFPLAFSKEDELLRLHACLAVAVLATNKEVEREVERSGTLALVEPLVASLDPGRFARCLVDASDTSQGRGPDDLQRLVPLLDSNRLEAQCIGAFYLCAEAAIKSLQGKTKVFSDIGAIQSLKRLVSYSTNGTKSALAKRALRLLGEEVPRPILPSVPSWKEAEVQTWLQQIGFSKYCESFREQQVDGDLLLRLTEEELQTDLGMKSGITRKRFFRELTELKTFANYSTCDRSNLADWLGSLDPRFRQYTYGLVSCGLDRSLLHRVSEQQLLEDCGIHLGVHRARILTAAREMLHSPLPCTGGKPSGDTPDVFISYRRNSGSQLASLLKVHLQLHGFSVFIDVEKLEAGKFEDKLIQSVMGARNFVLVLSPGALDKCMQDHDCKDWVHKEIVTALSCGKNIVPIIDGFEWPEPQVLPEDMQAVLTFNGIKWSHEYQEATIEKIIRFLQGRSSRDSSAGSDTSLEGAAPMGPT
Assay [13] concerns the target Mitogen-activated protein kinase 7 (Homo sapiens) (UniProt Q13164). Kind of assay: Gal4-ERK5 driven luciferase induction – cell-based, HTS, primary screen (AID 1508626;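 active = luciferase signal above three times the same-plate solvent-only control wells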;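 note: luciferase driven by Gal4-ERK5 fusion binding five Gal4 sites before minimal TATA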). To be noted: HeLa Gal4-ERK5 transactivation, 18 h, at 5 µM, stronger effect = higher value.
Assay [14] can be described thus: viability loss in pontine glioma line – cell-based, SU-DIPG-XIII, MIPE4.0, CellTiter-Glo, qHTS, dose response (AID 1347061; cut-off not given, nearly all actives have AC50 up to about 37 µM;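 note: cells exposed to compound for 48 hours before readout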). As to conditions: CellTiter-Glo ATP luminescence.
A short description of assay [15]: viability loss in pontine glioma line – cell-based, JHH-DIPG-1, MIPE4.0, CellTiter-Glo, qHTS, dose response (AID 1347062; cut-off not given, nearly all actives have AC50 up to about 27 µM). As to conditions: JHH-DIPG-1 viability, CellTiter-Glo ATP luminescence.
Assay [16] in a line: blockers of polyQ-driven CASP3 activation – cell-based (AID 1583). As to conditions: polyglutamine-induced caspase-3 activation, cell assay; stronger effect = higher value;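 tested at 10 µM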.
The nature of assay [17]: yeast 75Q aggregation reduction – 75Q-TubU reporter (AID 1593). To be noted: Yeast 75Q polyglutamine aggregation reporter.
Assay [18] is described as follows: restoration of touch response, mutant HTT neurons – whole organism, C. elegans mechanosensory neurons, N-terminal huntingtin (AID 1599). As to conditions: C. elegans polyQ-huntingtin mechanosensory neurons, stronger effect = higher value.
A short description of assay [19]: blockers of cytochrome c efflux from mitochondria – biochemical, purified mitochondria (AID 1603).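 Note: mouse liver mitochondria challenged with calcium chloride; signal normalized to the plate average as 100%.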 To be noted: stronger effect = lower value.
Assay [20] in a line: polyglutamine aggregate formation blockers (AID 1604). To be noted: polyglutamine-induced protein aggregation inhibition assay; stronger effect = higher value; tested at 2.5 µM.
Assay [21] can be described thus: glutamate transport activators, MN-1 cells, MN-1 cell line (AID 1612).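 Note: tested at 1 µM final; 0% = mean of DMSO vehicle wells on each plate; positive means more glutamate uptake than control and negative means less.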 As to conditions: MN-1 motor neuron cells, stronger effect = higher value.
A short description of assay [22]: GFP-Q80 aggregate reduction, neuronal-like cells, cell-based, NGF-treated PC12, GFPQ80 (AID 1614).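 Note: lower means fewer inclusions and 0 means no inclusions at all.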 As to conditions: PC12 NGF-treated GFP-polyQ80 inclusion reduction.
Assay [23] in a line: 75Q-TubH aggregate inhibition, S. cerevisiae, yeast (AID 1616). As to conditions: S. cerevisiae 75Q-TubH polyglutamine aggregation suppression; stronger effect = higher value.
The mark [24] stands for this setting: stronger effect = lower value, cell number ratio, induced over uninduced.
[25] abbreviates: measured here: relative caspase fold change +Dox/-Dox.
The mark [26] stands for this setting: measured here: total cells with miR-34 induction, stronger effect = lower value.
Setting [27] is: measured here: total cells without miR-34 induction.
Setting [28] is: MELAS cybrid survival, CellTiter-Glo 48 h, stronger effect = higher value.
The mark [29] stands for this setting: Rieske KO mouse fibroblast survival, CellTiter-Glo 72 h.

Values joined by “and” are separate entries in the source; they are usually repeats but may differ in a detail not shown here. Equal entries are not always repeated. Results filed as inconclusive are left out. For some assays here: Results with a measured potency or affinity are listed apart. Active and inactive are the calls of the source. Unless noted, the rule behind the calls is not given here.

Chain of Mitogen-activated protein kinase 7 (Homo sapiens) (Q13164 whole entry, looked up, the tested form may be a part): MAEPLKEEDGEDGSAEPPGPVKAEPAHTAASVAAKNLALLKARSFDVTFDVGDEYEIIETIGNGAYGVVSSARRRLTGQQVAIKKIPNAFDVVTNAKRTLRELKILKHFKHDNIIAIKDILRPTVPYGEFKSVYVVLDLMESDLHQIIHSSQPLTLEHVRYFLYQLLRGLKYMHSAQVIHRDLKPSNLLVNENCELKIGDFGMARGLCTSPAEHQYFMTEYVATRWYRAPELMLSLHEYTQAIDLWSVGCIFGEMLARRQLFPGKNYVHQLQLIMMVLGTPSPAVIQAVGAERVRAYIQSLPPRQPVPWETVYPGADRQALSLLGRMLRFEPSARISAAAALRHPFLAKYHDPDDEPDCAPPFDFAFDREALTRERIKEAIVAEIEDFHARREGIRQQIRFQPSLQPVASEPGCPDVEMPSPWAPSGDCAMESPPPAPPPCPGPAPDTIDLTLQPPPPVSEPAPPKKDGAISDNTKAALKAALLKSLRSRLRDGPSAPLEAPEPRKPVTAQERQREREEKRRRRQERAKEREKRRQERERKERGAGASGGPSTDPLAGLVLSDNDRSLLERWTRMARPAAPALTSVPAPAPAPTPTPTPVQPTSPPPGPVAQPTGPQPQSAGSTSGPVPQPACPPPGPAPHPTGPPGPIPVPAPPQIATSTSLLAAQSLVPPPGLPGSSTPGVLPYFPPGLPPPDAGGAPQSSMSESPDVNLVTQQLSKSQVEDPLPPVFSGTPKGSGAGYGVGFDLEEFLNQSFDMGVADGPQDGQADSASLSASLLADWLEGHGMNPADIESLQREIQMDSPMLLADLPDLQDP
Chain of ATP-dependent translocase ABCB1 (Homo sapiens) (P08183 whole entry, looked up): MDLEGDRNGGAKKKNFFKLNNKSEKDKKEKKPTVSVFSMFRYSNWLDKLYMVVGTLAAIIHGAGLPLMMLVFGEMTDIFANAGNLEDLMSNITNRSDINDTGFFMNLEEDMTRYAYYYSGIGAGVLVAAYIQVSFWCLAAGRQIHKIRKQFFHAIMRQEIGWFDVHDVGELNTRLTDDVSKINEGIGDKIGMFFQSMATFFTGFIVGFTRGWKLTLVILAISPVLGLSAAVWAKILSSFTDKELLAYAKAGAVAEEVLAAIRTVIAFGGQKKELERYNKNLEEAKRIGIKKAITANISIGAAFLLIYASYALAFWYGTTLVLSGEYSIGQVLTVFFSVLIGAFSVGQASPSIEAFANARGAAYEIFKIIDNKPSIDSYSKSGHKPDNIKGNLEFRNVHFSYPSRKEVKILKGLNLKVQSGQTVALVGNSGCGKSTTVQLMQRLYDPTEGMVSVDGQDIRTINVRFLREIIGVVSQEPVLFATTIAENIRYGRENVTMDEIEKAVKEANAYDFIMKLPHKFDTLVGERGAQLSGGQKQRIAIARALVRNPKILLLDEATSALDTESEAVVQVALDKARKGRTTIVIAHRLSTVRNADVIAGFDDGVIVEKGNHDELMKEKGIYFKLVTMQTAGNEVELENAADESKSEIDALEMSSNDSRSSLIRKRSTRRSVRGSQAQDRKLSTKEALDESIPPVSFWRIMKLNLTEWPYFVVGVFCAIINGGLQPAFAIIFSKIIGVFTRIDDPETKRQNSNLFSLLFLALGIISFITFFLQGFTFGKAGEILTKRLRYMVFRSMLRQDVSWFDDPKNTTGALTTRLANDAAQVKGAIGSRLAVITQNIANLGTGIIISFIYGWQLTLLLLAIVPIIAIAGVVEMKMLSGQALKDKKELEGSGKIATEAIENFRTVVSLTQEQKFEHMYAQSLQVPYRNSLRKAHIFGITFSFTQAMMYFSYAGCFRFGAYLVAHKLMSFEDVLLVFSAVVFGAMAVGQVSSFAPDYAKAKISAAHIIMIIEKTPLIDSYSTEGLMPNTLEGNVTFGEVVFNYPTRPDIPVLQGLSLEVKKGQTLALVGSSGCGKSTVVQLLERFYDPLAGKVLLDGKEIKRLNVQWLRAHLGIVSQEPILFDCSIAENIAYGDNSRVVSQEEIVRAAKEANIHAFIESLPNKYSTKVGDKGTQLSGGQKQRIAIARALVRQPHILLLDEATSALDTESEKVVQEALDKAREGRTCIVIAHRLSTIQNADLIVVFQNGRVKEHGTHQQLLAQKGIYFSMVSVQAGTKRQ

As for `C=C[C@H]1CN2CCC1C[C@@H]2[C@@H](O)c1ccnc2ccc(OC)cc12` (some centres undefined), the fluorescence slope change in [1] was 95% (active). Moreover, in [2], the period change was -0.225 h (inactive). Further, the survival in [3] is 6.17 (inactive). For the same compound, in assay [4], the parasite load remaining was 28.6% (inactive). Moreover, in [4], the viability came to 94.6%. The inhibition in assay [5] is -1% (inactive); in assay [7], -0.543% (inactive). Further, the fluorescence ratio (interference) in assay [6] is 1 (inactive). In addition, the fold change is 1.07 (inactive) in assay [8] (setting [24]) and 1.29 in [8] (setting [25]). Moreover, the cell count in assay [8] (setting [26]) was determined as 9920; in assay [8] (setting [27]) it was 9300. For the same compound, in [9], the call was inactive. In addition, the z-score in assay [10] was -1.04 (inactive).

As for `C#C[C@]1(O)CC[C@H]2[C@@H]3CCC4=C(CCC(=O)C4)[C@H]3CC[C@@]21C`, the survival in [3] is 25.3 (inactive). The parasite load remaining in assay [4] was 17.7% (inactive) and 100% (inactive). Moreover, the viability in assay [4] is 48% and 90.5%. Moreover, the inhibition in assay [7] is -2.85% (inactive). Also, the fold change in assay [8] (setting [24]) was 0.896 (inactive); in [8] (setting [25]), 0.927. For the same compound, the cell count came out at 7990 in assay [8] (setting [26]) and 8920 in [8] (setting [27]). For the same compound, the z-score in assay [11] (setting [28]) was 0.723 (inactive); in assay [11] (setting [29]) it was 0.808. Besides, the remaining NAD in [12] is 10 nM (inactive). Moreover, the luciferase signal in [13] is 44 AU (inactive).

On to `CO/N=C(\C(=O)N[C@@H]1C(=O)N2C(C(=O)OCOC(=O)C(C)(C)C)=C(/C=C\c3scnc3C)CS[C@H]12)c1csc(N)n1`, for which the inhibition in [7] is -4.41% (inactive). Further, the compound was classed as inactive in assay [14] and in [15]. The remaining NAD in [12] was 10 nM (inactive).

For `C[N+]1(C)[C@@H]2CC[C@H]1CC(OC(=O)C(O)c1ccccc1)C2` (some centres undefined), the inhibition in assay [7] is -20.5% (inactive). Also, the fold change is 0.938 (inactive) in assay [8] (setting [24]) and 0.48 in assay [8] (setting [25]). Moreover, the cell count in assay [8] (setting [26]) stood at 8390; in assay [8] (setting [27]), 8940. The z-score in assay [11] (setting [28]) was -0.289 (inactive); in assay [11] (setting [29]) it was -0.189. In assay [12], the remaining NAD is 10 nM (inactive). Moreover, the luciferase signal in [13] was 20 AU (inactive).

As to `O=C1O[C@H]([C@@H](O)CO)C(O)=C1O`, the parasite load remaining in [4] is -6.73% (active). For the same compound, the viability in assay [4] turned out to be 110%. Besides, the inhibition in assay [7] was -9.94% (inactive). The figures for the fold change in [8] (setting [24]) and in assay [8] (setting [25]) were 0.839 (inactive) and 1.22, respectively. Besides, the figures for the cell count in [8] (setting [26]) and in [8] (setting [27]) were 7560 and 9010, respectively. In addition, the z-score in assay [11] (setting [28]) was -0.883 (inactive); in assay [11] (setting [29]), -0.395. For the same compound, the remaining NAD in assay [12] is 10 nM (inactive). Also, the luciferase signal in [13] is 60 AU (inactive).

Take `O[C@H]1[C@H]2c3cc4c(cc3CN3CCC(=C[C@@H]1O)[C@H]23)OCO4`: the inhibition in assay [7] was 9.07% (inactive). Further, the fold change in [8] (setting [24]) is 1.05 (inactive); in assay [8] (setting [25]) it was 1.33. The cell count in assay [8] (setting [26]) came to 1670; in assay [8] (setting [27]), 1580.

As for `CC(=O)NCCc1c[nH]c2ccc(O)cc12`, the inhibition in assay [16] is 26.8%; in assay [5], 0% (inactive); in assay [7], 8.58% (inactive). In addition, in assay [17], the score amounted to 1.5. The rescue above control in assay [18] is 2.04. Besides, in assay [19], the cytochrome c release ratio came to 0.84. Also, the inhibition of aggregation in [20] was 31.4%. This compound yielded a glutamate uptake change in [21] of 0.88%. The inclusion score in assay [22] stood at 2. This compound also had an aggregation suppression score in assay [23] of 1.34. For the same compound, the period change in assay [2] was -0.07 h (inactive). In addition, the fluorescence ratio (interference) in [6] was 1 (inactive). The fold change in assay [8] (setting [24]) was 1.02 (inactive); in assay [8] (setting [25]) it was 1.87. Moreover, the cell count in assay [8] (setting [26]) was found to be 10700; in assay [8] (setting [27]) it was 10400. In assay [9], the result was inactive. The luciferase signal in assay [13] was 32 AU (inactive). In addition, the z-score in assay [10] is 0.08 (inactive).
